Source: PubChem
Only some compounds are listed: those with a hit (about 19% of all), similar ones and a draw of the others.
TDP1 cell noCPT = qHTS for Inhibitors of human tyrosyl-DNA phosphodiesterase 1 (TDP1): qHTS in cells in absence of CPT. DT40 Tdp1-/- hTDP1 cells, no CPT, ATP luminescence, 48 h. Potency, µM (highest dose often 46.2 µM), inactives show at the top dose activity change, negative = growth inhibition, hits mostly inhibitors. 15% of 420,000 active. AID 686978, 2013; note: nearly all actives have a fitted effect of over 55% in size
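Camptothecin absent (DMSO only). Human TDP1-complemented DT40 knockout cells, 400 cells/well, 37 °C for minimum 48 hr; ATP measured via CellTiter-Glo, 30 min dark incubation, luminescence.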
DT40 TDP1 CPT = qHTS for Inhibitors of human tyrosyl-DNA phosphodiesterase 1 (TDP1): qHTS in cells in presence of CPT; Potency, µM (doses to about 46.2 µM), for the others: at the top dose activity change, negative = growth inhibition, most hits filed as inhibitors; 12% of 420,000 active; chicken DT40 Tdp1-/-;hTDP1 cells + 20 nM CPT, ATP luminescence, 48 h; note: nearly all actives have a fitted effect of over 55% in size
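Cell growth measured by CellTiter-Glo luminescence after a minimum 48 h, 37 C compound exposure with 20 nM CPT in Tdp1-knockout DT40 cells stably expressing hTDP1, seeded 400/well; qHTS titration format.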
RORg inh = qHTS for inhibitors of ROR gamma transcriptional activity | Potency, µM (titrated, usually from 53.6 µM), for the others: at the top dose activity change, negative = inhibition, hits mostly inhibitors | Nuclear receptor ROR-gamma (Mus musculus), P51450 | AID 2551, 2010 | Drosophila S2 Gal4-RORgamma UAS-luciferase reporter, 20 h | 5.4% of 310,000 active; note: nearly all actives have a fitted effect of over 60% in size
Target sequence (P51450 whole entry, looked up, the tested form may be a part): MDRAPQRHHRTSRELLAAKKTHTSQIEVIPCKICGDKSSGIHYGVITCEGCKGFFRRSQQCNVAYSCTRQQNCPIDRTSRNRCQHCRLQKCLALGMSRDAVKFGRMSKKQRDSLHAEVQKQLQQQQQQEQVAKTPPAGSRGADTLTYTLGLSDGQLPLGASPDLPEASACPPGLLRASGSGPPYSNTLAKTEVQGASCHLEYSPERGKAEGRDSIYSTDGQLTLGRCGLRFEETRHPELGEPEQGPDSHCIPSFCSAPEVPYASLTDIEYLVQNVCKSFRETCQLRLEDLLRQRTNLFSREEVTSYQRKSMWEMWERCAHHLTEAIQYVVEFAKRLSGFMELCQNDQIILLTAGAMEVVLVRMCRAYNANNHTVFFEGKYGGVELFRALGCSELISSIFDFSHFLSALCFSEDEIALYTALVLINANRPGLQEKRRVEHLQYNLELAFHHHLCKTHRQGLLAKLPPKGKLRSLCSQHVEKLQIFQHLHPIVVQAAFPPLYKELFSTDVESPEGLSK
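Using a luciferase readout, inhibitors were identified by reduced reporter activity in Drosophila cells coexpressing a copper-inducible Gal4–ROR gamma fusion and UAS-driven Photinus luciferase, incubated 20 hr after 700 uM copper sulfate.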
TDP1 inh = qHTS Assay for Inhibitors of Tyrosyl-DNA Phosphodiesterase (TDP1); AID 485290, 2010; Tyrosyl-DNA phosphodiesterase 1 (Homo sapiens), Q9NUW8; 0.28% of 350,000 active; Potency, µM (titrated, usually from 130 µM), without a hit: at the top dose activity change, negative = inhibition, usual class: inhibitors; recombinant TDP1, AlphaScreen DNA substrate cleavage; note: nearly all actives have a fitted effect of over 40% in size
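Tdp1 1 nM final; 15 min RT w/ cpd; substrate 15 nM, 5 min; beads 10 ug/ml, 10 min; AlphaScreen read. Neg ctrl: no enzyme.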
Gal4-VP16 FLuc = VP16 counterscreen qHTS for inhibitors of ROR gamma transcriptional activity | Potency, µM (doses to about 53.6 µM), for the others: at the top dose activity, negative = inhibition, actives largely listed as inhibitors | AID 2546, 2010 | Drosophila S2 Gal4-VP16 UAS-luciferase, luminescence, 20 h | 3.5% of 310,000 active;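 note: Gal4-VP16 expression switched on by copper sulfate through the metallothionein promoter; nearly all actives have a fitted effect of over 50% in size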
Numbers without * were called inactive; ? = inconclusive; . = no result shown; ! = a repeat was not active; [ ] = another dose, or the depositor's remark. Calls come from the whole dose curve; as a rule, active = well fitted curve in the direction sought with a large enough effect; inconclusive = small, poorly fitted or top-dose-only effect, or another doubt; inactive = no such curve, though single readings can be large; an effect the other way counts as inactive or inconclusive. % is set by controls: 0 for no effect and ±100 for the full control effect; potency is the fitted concentration of half-maximal effect.

SMILES	TDP1 cell noCPT	DT40 TDP1 CPT	RORg inh	TDP1 inh	Gal4-VP16 FLuc
COc1ccc(/C=C/c2ccc(=O)n(Cc3ccccc3)n2)cc1	?	?	30%	-1%	0%
COC(=O)c1ccc(NC(=O)c2nc(-c3ccc(Cl)cc3)n3c2CCCCC3)cc1	0.82µM*	0.73µM*	.	9%	.
CC(=O)Nc1cc(-c2ccccc2)cn2c(-c3ccc(F)c(Cl)c3)cnc12	?	23µM*	.	.	.
CC(=O)c1ccc(N2CCN(C(=O)c3ccc(Br)cc3)CC2)c(F)c1	13µM*	9.2µM*	-40%	-2%	?
COc1ccc(CN=Nc2cc(C)nc(NS(=O)(=O)c3ccccc3Cl)n2)cc1	.	.	-5%	5%	-4%
Cn1c(C(=O)N2CCOCC2)cc2c(=O)n3ccccc3nc21	-5%	-3%	-18%	3%	10%
CC1CCC2(OC1)OC1CC3C4CCC5CC(O)CCC5(C)C4=CCC3(C)C1C2C (configuration not stated)	-14%	3%	-1%	7%	-9%
O=C(O)C1C2C=CC3(O2)C1C(=O)N1c2ccccc2C2OCCC2C13 (configuration not stated)	0%	-3%	-5%	40µM*	0%
Fc1ccc(-c2cc(-c3nnc4n3CCCCC4)c3ccccc3n2)cc1	31%	0%	?	.	11µM*
CCC1=C(c2ccc(C)cc2)S(=O)(=O)N=C1N1CCC(C(=O)NCCCN2CCCCC2)CC1	2%	10%	0%	8%	1%
NC[C@@H](O)c1ccc(O)c(O)c1	-8%	-25%	-24%	?	-9%
Cc1noc(C)c1S(=O)(=O)N1CCC(C(=O)N2CCN(c3cccc(C(F)(F)F)c3)CC2)CC1	3.3µM*	5.2µM*	.	2%	.
Cc1ccc(CNC(=O)c2cnn3c(C)c(Cc4c(F)cccc4Cl)c(C)nc23)cc1	?	15µM*	.	3%	.
COc1ccc(-c2cccc(C3C4C=CCCC4(C)C(=O)N3Cc3ccccc3)c2)cc1 (configuration not stated)	.	.	-8%	10%	-25%
COc1ccc(CCNC(=O)c2ccc3nc(CCc4ccccc4)oc3c2)cc1OC	-29%	?	.	5%	.
C#CCSc1nc2sc3c(c2c(=O)n1C)CCC3	12%	-2%	16%	.	-2%
C=C1C(=O)OC2C=C(CO)CCC=C(CO)CC(OC(=O)C(C)C)C12 (configuration not stated)	2.9µM*	2.9µM*	.	.	.
COc1ccc(C(=O)NCc2nc3ccccc3[nH]2)cc1OC	-29%	-17%	-5%	3%	7%
Cc1nc(SCC(=O)N2CCN(c3ccccc3)CC2)c2oc3ccccc3c2n1	?	?	?	0%	-6%
COCCN(C(=O)c1cccc(N2C(=O)CCC2=O)c1)c1nc(-c2ccc([N+](=O)[O-])cc2)cs1	21µM*	?	.	-3%	.
NC(=O)CSc1nc2ccccc2n1Cc1ccccc1F	?	-25%	5%	2%	2%
Clc1cc(NCc2ccccc2)ncn1	?	?	.	4%	.
CC(=O)Nc1ccc(C2=NN(c3ccccc3)C(c3ccccc3)C2)cc1 (configuration not stated)	23µM*	?	?	.	-20%
Cc1ccc2nc(SCC(=O)Nc3cccc(S(=O)(=O)N(C)C)c3)[nH]c2c1	16µM*	?	?	3%	3%
COc1ccc(OC)c(S(=O)(=O)NC(=O)C2(C)CCN2C(=O)Cc2ccc(Cl)cc2Cl)c1 (configuration not stated)	-6%	-28%	.	.	.
SMILES	TDP1 cell noCPT	DT40 TDP1 CPT	RORg inh	TDP1 inh	Gal4-VP16 FLuc
CCOc1ccc(-c2cc(N)n(S(=O)(=O)c3ccc(OC)c(OC)c3)n2)cc1	?	-5%	?	2%	1%
COc1ccccc1CNc1ccccc1F	-19%	?	14%	4%	2%
CCOc1ccc(C(=O)Nc2cccc(NC(=O)c3ccco3)c2)cc1Cl	16µM*	?	.	0%[12.3 µM]	.
CC1CCN(S(=O)(=O)c2ccc(C(=O)Nc3ccccc3-c3nc4ccccc4[nH]3)cc2)CC1	?	?	0%	5%	-13%
CC(C)c1nn2c(=O)cc(COC(=O)c3cccc(NC(=O)COc4ccc(F)cc4)c3)nc2s1	21µM*	13µM*	.	1%	.
CCOC(=O)N1CCN(C(=O)C2CCCN(S(=O)(=O)c3ccc(OCC)cc3)C2)CC1 (configuration not stated)	16µM*	?	15%	4%[56.1 µM]	-8%
COc1cc(NC(=O)N2CCC3(CC2)Nc2ccccc2-n2cccc23)cc(OC)c1OC	?	21µM*	.	11%	.
COc1cccc(NC(=O)CSc2ccc(-c3sc(C)nc3C)nn2)c1	15µM*	15µM*	21%	2%	7%
N#Cc1c(N)nc(SCC(=O)OCc2ccccc2)c(C#N)c1-c1ccco1	-5%	-1%	0%	-2%	2%
COc1ccc(-c2cc(C(F)(F)F)n3nc(C(=O)Nc4c(C)n(C)n(-c5ccccc5)c4=O)c(Cl)c3n2)cc1	?	?	8%	-3%	-1%
N#Cc1ccccc1OCc1cn(CC(=O)c2ccc(O)cc2)nn1	-5%	?	.	.	.
Nc1nonc1-n1nnc(C(=O)N/N=C/c2ccoc2)c1CSc1ccccc1	-10%	-14%	16µM*	1%	?
COc1cccc(NC(=S)/C(=C(\[O-])c2ccc(OC(F)F)cc2)[n+]2ccccc2)c1	15µM*	13µM*	-33%	6%	10%
CC(C)(C)OC(=O)[C@H](Cc1ccccc1)NC(=O)c1[nH]cnc1C(=O)Nc1ccccc1F	15µM*	18µM*	.	.	.
C=CCSC1=Nc2cc(OC)c(OC)cc2C2=NC(=O)CN12	10µM*	?	25%	3%	-6%
CC(=O)c1ccc(NC(=O)CCc2c(C)nc3cc(-c4ccc(Cl)cc4)nn3c2C)cc1	6.5µM*	?	.	-1%	.
COc1cc(/C=C/C(=O)Nc2ccc(C)cc2)cc(OC)c1OC	16µM*	?	?	2%	-9%
CN(C)c1nc(N)nc(CSc2ncc(Cl)cc2Cl)n1	-15%	-13%	13µM*	4%	-29%
CC1(C)CC(=O)C(N=Nc2ccc(F)cc2)=C(O)C1	23%	-5%	2%	5%	6%
Nc1ccc2ncccc2c1N	?	?	?	5%	-10%
C=CCNC(=O)c1c(C(F)(F)F)nn(C)c1Cl	-7%	0%	7%	-3%	-8%
O=C(CSc1cccc[n+]1[O-])Nc1cc2c(cc1Cl)C(=O)c1ccccc1C2=O	?	21µM*	?	-3%	-1%
CCn1c(O)c2ccc(C(=O)N=NC(=O)c3ccccc3)cc2c1O	0%	6%	24%	5%	1%
